High-throughput results deposited in PubChem BioAssay by National Center for Advancing Translational Sciences (NCATS).
Most compounds without a hit are left out; they make up all but 6.1% or so of the library.
DRD3 antagonist: qHTS of D3 Dopamine Receptor Antagonist: qHTS. D(3) dopamine receptor (Homo sapiens), P35462. D3R cells, DiscoveRx beta-arrestin luminescence, antagonist mode; stronger effect = lower value. max response, negative = inhibition, %. 360,000 tested, 2.5% active; in the data active = max response below about -50%
Target sequence (P35462 whole entry, looked up): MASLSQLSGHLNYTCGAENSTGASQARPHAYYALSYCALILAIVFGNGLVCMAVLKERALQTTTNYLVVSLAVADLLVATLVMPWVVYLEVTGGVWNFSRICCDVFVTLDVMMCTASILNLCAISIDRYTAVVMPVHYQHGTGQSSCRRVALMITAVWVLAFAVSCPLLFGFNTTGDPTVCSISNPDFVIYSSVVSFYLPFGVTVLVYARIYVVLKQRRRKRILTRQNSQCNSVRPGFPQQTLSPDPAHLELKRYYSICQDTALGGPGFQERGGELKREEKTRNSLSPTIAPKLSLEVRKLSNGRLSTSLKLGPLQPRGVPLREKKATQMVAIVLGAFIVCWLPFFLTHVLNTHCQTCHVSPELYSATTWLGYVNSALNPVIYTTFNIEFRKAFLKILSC
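Cells plated overnight at 1500 cells/well, then exposed to library compounds with dopamine controls for 90 minutes at 37 degrees C. DiscoveRx reagent added for 30–60 minutes at room temperature; luminescence read, quantitative HTS format.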
D1 PAM: Potentiators of Human D1 Dopamine Receptor: qHTS. potentiation, % at 10 µM. HEK293 TREx D1 cells, calcium flux, dopamine EC20 potentiation. AID 504651, 2011. 360,000 tested, 0.036% active. D(1A) dopamine receptor (Homo sapiens), P21728; in the data active = potentiation above about 30%
D1 antag: Antagonist of Human D 1 Dopamine Receptor: qHTS. AID 504652, 2011. 360,000 tested, 3.2% active. D(1A) dopamine receptor (Homo sapiens), P21728. activity change, negative = inhibition, % at 10 µM. HEK293 TREx D1 cells, calcium flux, dopamine EC80; stronger effect = lower value; in the data active = activity change below about -30%
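Tetracycline-induced HEK293 T-REx cells with force-coupled D1 receptor were loaded with a no-wash calcium dye. Compound was added after a 10 s baseline and read kinetically for 180 s; EC80 dopamine was then added and calcium flux followed another 180 s.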
D1 agonist: Allosteric Agonists of the Human D1 Dopamine Receptor: qHTS | D(1A) dopamine receptor (Homo sapiens), P21728 | HEK293 T-REx D1 cells, calcium flux, agonist mode | activation, % at 2 µM | 360,000 tested, 1% active | AID 504660, 2011; in the data active = activation above about 30%
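Tetracycline-induced HEK293 TREx D1 cells, force-coupled to calcium signalling, were dye-loaded with a no-wash calcium kit. Compound was pin-added after a 10 s baseline. Fluorescence was read kinetically at 1 cycle/s for 180 s, with calcium rises flagged as agonism.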
D3 ag: qHTS of D3 Dopamine Receptor Agonist: qHTS | D(3) dopamine receptor (Homo sapiens), P35462 | D3R DiscoveRx beta-arrestin cells, luminescence, 90 min | max activation, % | 410,000 tested, 0.58% active | AID 652048, 2013; in the data active = max activation above about 30%
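Cells at 1500/well, incubated overnight, then treated with pinned compounds (dopamine as control) for 90 min at 37 degrees C. DiscoveRx reagent added for 30 - 60 minutes at room temperature; luminescence read.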
Numbers stand for hits; n = inactive; u = inconclusive; x = no result given; ! = repeats disagree.

SMILES	DRD3 antagonist	D1 PAM	D1 antag	D1 agonist	D3 ag
Cc1cccn2c(=O)cc(COc3cccc(NC(=O)c4ccccc4F)c3)nc12	x	n	n	n	n
CC(C)(C)NS(=O)(=O)c1cccc(S(=O)(=O)c2cccc(S(=O)(=O)NC(C)(C)C)c2)c1	-122	n	-39	n	n
CCc1ccc(NC(=O)C(=O)NCCc2sc3nc(-c4ccc(OC)cc4)nn3c2C)cc1	x	n	x	n	n
C=CCOc1cccc(C2/C(=C(/O)c3ccccc3)C(=O)C(=O)N2CCN2CCOCC2)c1 (centres undefined)	n	n	n	n	n
c1ccc(Cc2nnc3sc(Nc4ccccc4)nn23)cc1	n	n	-45	n	n
Cc1ccc(C)c(NC(=O)CCC(=O)NNC(=O)COc2cc(C)ccc2C)c1	n	n	-38.2	n	n
CN(C)S(=O)(=O)c1cccc(NC(=O)c2cccc(S(=O)(=O)N3CCc4ccccc43)c2)c1	n	n	-57	n	n
Cc1ccc([C@H]2N[C@]3(CCCN(CC4CCCCC4)C3=O)[C@H]3C(=O)N(C)C(=O)[C@@H]23)cc1	n	x	x	x	n
COc1ccc(NC(=O)C(CC(=O)O)C(C)c2ccccc2)cc1 (centres undefined)	n	n	-39	n	n
CCCCn1nnnc1C(CCSC)N1CCN(C/C=C/c2ccccc2)CC1 (centres undefined)	-121.6	x	x	x	n
CC(C)c1ccc2c(c1)C1(NN=C(c3ccccc3)S1)C(=O)N2 (centres undefined)	n	n	n	n	n
COCCNC(=O)c1ccc2c(=O)n(CCc3ccccc3)c(SCC(=O)CC(=O)OC)nc2c1	x	n	-34	n	n
COCCN(CCOC)S(=O)(=O)c1ccc(C(=O)Nc2nnc(C3CC3)o2)cc1	-52.9	n	n	n	n
Cc1ccc(S(=O)(=O)CCC(=O)c2ccc(O)cc2O)cc1	-59.1	n	n	n	n
CC[C@H](C)[C@H]1CNC(=S)N1CC1CCN(CCCCc2ccccc2)CC1	-64.6	x	x	x	n
COc1ccc(C)cc1NC(=O)c1sc2nc(-c3ccc(F)cc3)cn2c1C	x	n	n	n	n
Cc1cccc(NC(=O)c2ccc(CN3CCN(Cc4ccccc4)CC3)cc2)c1	n	n	-37	n	n
Clc1ccc(Cn2c(/C=C/c3ccco3)nc3ccccc32)cc1	n	n	n	n	n
CCc1nc2ccc(C(=O)NC3CCN(C)CC3)cn2c1N(C)CCC(C)C	n	x	x	x	n
O=C(Nc1c(Cl)cccc1Cl)Oc1cccc2cccnc12	-52	x	x	x	n
Cc1cccc(NC(=S)NC2CCN(Cc3ccccc3)CC2)c1C	-53	n	n	n	n
Nc1ccc2cc3ccc(N)cc3nc2c1	x	x	x	x	n
CN1CCC(N(CCc2ccccc2)C(=O)CCC(=O)O)CC1	n	n	-31.5	n	n
O=C(N/N=C/c1cc(Cl)cc([N+](=O)[O-])c1O)c1cc(-c2ccccn2)nc2ccccc12	-61	n	n	n	n
CCn1c(COc2ccccc2C)nnc1SCC(=O)Nc1ccc2c(c1)OCCO2	n	n	n	n	n
SMILES	DRD3 antagonist	D1 PAM	D1 antag	D1 agonist	D3 ag
COc1ccc2c(Cn3cnc4cc([N+](=O)[O-])ccc4c3=O)cc(=O)oc2c1	n	n	n	n	n
O=C(Nc1ccncc1)c1sc2ccccc2c1Cl	n	n	-41.4	n	n
CCCN1C2CCCC1CC(NC(=O)c1ccc(C(C)(C)C)cc1)C2 (centres undefined)	n	n	n	n	n
O=C(Nc1ccncc1)C1c2ccccc2Oc2ccccc21	n	n	n	43.9	n
O=C(CN1CCN(Cc2ccccc2)CC1)Nc1cccc(Br)c1	n	n	n	n	n
COc1ccc(OC)c(C=Nc2ccccc2-c2nc3ccccc3[nH]2)c1	n	n	n	n	n
O=[N+]([O-])c1ccc(NN=Cc2cccc([N+](=O)[O-])c2)cc1	u	x	x	x	n
CC(C)(C)CC(C)(C)NCC(O)COc1c(F)cc(Br)cc1F (centres undefined)	u	n	n	39	n
COc1nccnc1NS(=O)(=O)c1ccc(NC(=S)NC(=O)c2ccc(F)cc2)cc1	-65	n	n	n	n
